Results published in PubChem BioAssay (NCI).
About 83,000 compounds went through this panel and 20% of them were active in at least one assay; those are over-represented in the sample as a whole.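 96-well plates, one dose, 48 hours. Percent growth reported; active if below 10.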 Calls of active or inactive are those of the source.

How the values were obtained:
Experiment in all cases: NCI-60 one-dose screen, 48 h (100 = growth as untreated, 0 = no growth, -100 = all killed)
Conditions in all cases: 10 µM unless noted
T-47D breast = test system: T-47D breast
BT-549 breast = test system: BT-549 breast
MDA-MB-435 melanoma = test system: MDA-MB-435 melanoma
SW-620 colon = test system: SW-620 colon
MCF7 breast = test system: MCF7 breast
HCT-116 colon = test system: HCT-116 colon
KM12 colon = test system: KM12 colon
HCC-2998 colon = test system: HCC-2998 colon

Measured: growth

CCOC(=O)c1nc(Nc2ccc(NC(=O)Nc3ccc(F)cc3)cc2)c2ccccc2n1
inactive: T-47D breast 99.2% | BT-549 breast 106% | MDA-MB-435 melanoma 101% | SW-620 colon 96.9% | MCF7 breast 96.5% | HCT-116 colon 101% | KM12 colon 102%

Cc1cc(N)c2cc(NC(=O)/C=C\c3ccccc3Cl)ccc2n1
active: T-47D breast -58.1% | BT-549 breast -72.8% | MDA-MB-435 melanoma -80.5% | SW-620 colon -91.2% | MCF7 breast -82.4% | HCT-116 colon -73% | KM12 colon -83.8%

CNC(=O)c1cc(Oc2ccc3nc(NC(C)=O)sc3c2)ccn1
inactive: T-47D breast 90.7% | BT-549 breast 96.9% | MDA-MB-435 melanoma 102% | SW-620 colon 112% | MCF7 breast 98.9% | HCT-116 colon 89.2% | KM12 colon 98.2%

NC(=O)CCC(C(=O)O)N1C(=O)c2ccc(O)cc2C1=O (centres undefined)
inactive: T-47D breast 102% | BT-549 breast 101% | MDA-MB-435 melanoma 94% | SW-620 colon 111% | MCF7 breast 105% | HCT-116 colon 109% | KM12 colon 103%

COC(=O)c1cc(-c2ccccc2)[nH]c1N/N=C/c1c(Cl)cccc1Cl
active: MDA-MB-435 melanoma -26.9% | MCF7 breast -38.2% | HCT-116 colon -1.99%
inactive: T-47D breast 38.5% | BT-549 breast 24.1% | SW-620 colon 13.3% | KM12 colon 10.2%

COc1cc(OC)c2sc(-c3ccc(-n4cncc4-c4ccc(OC)c(OC)c4)cc3)nc2c1
inactive: T-47D breast 29.7% | BT-549 breast 44.5% | MDA-MB-435 melanoma 53.3% | SW-620 colon 55.7% | MCF7 breast 44.5% | HCT-116 colon 40.8% | KM12 colon 52.8%

COc1ccc2c3c([nH]c2c1)C(=O)c1nc(C)ccc1C3=O
active: MDA-MB-435 melanoma -76.2%
inactive: T-47D breast 48.5% | BT-549 breast 71.7% | SW-620 colon 42.8% | MCF7 breast 41% | HCT-116 colon 30.3% | KM12 colon 36.6%

Cc1ccc(-c2nc(/C=C3/C(=O)Nc4ccccc43)c3ccccn23)cc1
inactive: T-47D breast 80.7% | BT-549 breast 104% | MDA-MB-435 melanoma 94.3% | SW-620 colon 64.8% | MCF7 breast 37.2% | HCT-116 colon 66.8% | KM12 colon 88.4%

COc1cccc(NC(=O)Cn2cc(CN3CCN(c4ccnc5cc(Cl)ccc45)CC3)nn2)c1
inactive: T-47D breast 70.7% | BT-549 breast 77.2% | MDA-MB-435 melanoma 96.7% | SW-620 colon 88.8% | MCF7 breast 86.7% | HCT-116 colon 97% | KM12 colon 78.4%

Cc1ccccc1NC(=O)c1sc2nc(C)c(C(=O)/C=C/c3ccccc3)cc2c1N
active: MDA-MB-435 melanoma -22.7% | SW-620 colon -10.5% | MCF7 breast 9.97% | KM12 colon 9.57%
inactive: T-47D breast 32% | BT-549 breast 21.5% | HCT-116 colon 10.1%

CNc1nc(S(=O)c2ccc(C#N)cc2)nc2ccccc12 (centres undefined)
inactive: T-47D breast 62.4% | BT-549 breast 74.6% | MDA-MB-435 melanoma 88% | SW-620 colon 76% | MCF7 breast 72.1% | HCT-116 colon 51.4% | KM12 colon 99%

CO[C@H]1/C=C(/C)CCC[C@H](C)[C@H](O)[C@@H](C)C(=O)C(C)(C)[C@@H](O)CC(=O)O[C@@H]1/C(C)=C/c1csc(C)n1
inactive: T-47D breast 42.3% | BT-549 breast 32.3% | SW-620 colon 33.8% | MCF7 breast 20.4%
active: MDA-MB-435 melanoma -34.8% | HCT-116 colon 9.39% | KM12 colon 5.07%

Cc1cc(Cl)ccc1Nc1nc(C(F)(F)F)ccc1C(=O)N/N=C/c1ccc([N+](=O)[O-])cc1
inactive: SW-620 colon 93.4%
active: T-47D breast -1.52% | BT-549 breast 6.01% | MDA-MB-435 melanoma 6.79% | MCF7 breast -47.7% | HCT-116 colon 6.32% | KM12 colon -20.6%

CCn1c(SCC(=O)c2ccc(Br)cc2)nnc1-c1ccncc1
inactive: T-47D breast 105% | BT-549 breast 116% | MDA-MB-435 melanoma 102% | SW-620 colon 102% | MCF7 breast 92.6% | HCT-116 colon 105% | KM12 colon 106%

CCN1C(=O)N(CC)C2C1NN=c1s/c(=C\c3cccc([N+](=O)[O-])c3)c(=O)n12 (centres undefined)
inactive: T-47D breast 59.3% | BT-549 breast 12.5% | SW-620 colon 21.1% | MCF7 breast 17.1% | HCT-116 colon 11% | KM12 colon 12.1%
active: MDA-MB-435 melanoma -30.4%

CCOC(=O)C1=C(NC)OCC1=O
inactive: T-47D breast 110% | BT-549 breast 102% | MDA-MB-435 melanoma 110% | SW-620 colon 100% | MCF7 breast 103% | HCT-116 colon 108% | KM12 colon 105%

CCn1c(=S)[nH]c2c(=O)n(C)c(=O)n(C)c21
inactive: T-47D breast 104% | BT-549 breast 92.6% | MDA-MB-435 melanoma 103% | SW-620 colon 112% | MCF7 breast 102% | HCT-116 colon 93.1% | KM12 colon 111%

CC1=Nc2cnc(Nc3ccc(OCCN4CCCC4)cc3)nc2Nc2ccccc21
inactive: T-47D breast 61.1% | BT-549 breast 88.2% | MDA-MB-435 melanoma 72.2% | SW-620 colon 68.4% | MCF7 breast 75% | HCT-116 colon 73.6% | KM12 colon 15.2%

CCOC(=O)c1[nH]c(=O)c2c(C)nc(-c3ccccc3)cc2c1O
inactive: T-47D breast 101% | BT-549 breast 146% | MDA-MB-435 melanoma 109% | SW-620 colon 98.3% | MCF7 breast 92.7% | HCT-116 colon 95% | KM12 colon 110%

COC(=O)c1c2c(c(C)[n+]([O-])c1C)C(=O)C=C(NCc1ccc(OC)cc1)C2=O
active: T-47D breast -31% | BT-549 breast -88.8% | MDA-MB-435 melanoma -91.6% | SW-620 colon 0.249% | MCF7 breast -55.1% | HCT-116 colon -11.6% | KM12 colon -3.93%

O=Nc1c(-c2c(O)[nH]c3ncccc23)[nH]c2ccccc12
inactive: T-47D breast 49.1% | BT-549 breast 45.2% | MDA-MB-435 melanoma 72.6% | SW-620 colon 62.8% | MCF7 breast 67.8% | HCT-116 colon 36.9% | KM12 colon 15%

O=C1CNC(c2ccccc2)C(c2ccccc2)N1 (centres undefined)
inactive: T-47D breast 104% | BT-549 breast 82.8% | MDA-MB-435 melanoma 105% | SW-620 colon 98.5% | MCF7 breast 91.8% | HCT-116 colon 93% | KM12 colon 100%

CCN(c1ccc(Cl)cc1)c1nc(-c2ccc([N+](=O)[O-])cc2)cs1
inactive: T-47D breast 77.2% | BT-549 breast 115% | MDA-MB-435 melanoma 103% | SW-620 colon 91.7% | HCT-116 colon 97.9% | HCC-2998 colon 98.7% | KM12 colon 93.2%

C#Cc1ccc(NC(=O)c2ccc(/C=C/C(=O)c3nccn3C)cc2)cc1
active: T-47D breast 0.0135% | BT-549 breast -78.5% | MDA-MB-435 melanoma -44.7% | SW-620 colon -73.3% | MCF7 breast -45.4% | HCT-116 colon -62.6% | KM12 colon -64.1%

O=C1Nc2ccccc2/C1=C\c1nc(-c2ccccc2)n2ccccc12
inactive: T-47D breast 43.1% | BT-549 breast 85.5% | MDA-MB-435 melanoma 90.5% | SW-620 colon 103% | MCF7 breast 52.9% | HCT-116 colon 76.3% | KM12 colon 74.3%

COc1ccc2c(c1)[n+]([O-])c(C(=O)/C=C/C=C(\Cl)c1cc(OC)c(OC)c(OC)c1)c(C)[n+]2[O-]
inactive: T-47D breast 87.1% | BT-549 breast 74.9% | MDA-MB-435 melanoma 93% | SW-620 colon 103% | MCF7 breast 83.4% | HCT-116 colon 80.6% | KM12 colon 101%

CCN(CC)CCCN1C(=O)c2c(c(C)c3c(oc4cc(O)ccc43)c2C)C1=O
inactive: T-47D breast 97.7% | BT-549 breast 94.8%
active: MDA-MB-435 melanoma -61.1% | SW-620 colon -36% | MCF7 breast -69.2% | HCT-116 colon -76.4% | KM12 colon -59.3%
